The nature of experiment [1]: qHTS assay to identify small molecule antagonists of the estrogen related receptor (ERR) signaling pathway - cell viability counter screen (AID 1224818). Also: series mostly up to about 46 µM. The gist of the method: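 Cytotoxicity check run alongside the ERR antagonist screen: cells exposed to test compounds 17.5 h at 37 C, viability taken as CellTiter-Fluor fluorescence intensity.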
Background: Quantitative high-throughput screening tests each substance at several concentrations.

Experiment [2] in a line: qHTS assay to identify small molecule antagonists of the estrogen related receptor signaling pathway with the pleiotropic PPARgamma coactivator (PGC) cell viability counter screen (AID 1224822;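 also: series mostly up to about 46 µM; viability read after 17.5 h compound exposure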). The gist of the method: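 Viable cell signal (CellTiter-Fluor, 30 min, 37 C/5% CO2) was measured in PGC/ERR cells after a 17.5 h compound incubation.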
Experiment [3] in a line: qHTS assay to identify small molecule agonists of the estrogen related receptor (ERR) signaling pathway (AID 1224820). The gist of the method: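 An ERR cell line provided by NTP was seeded at 2,000 cells per well and allowed to settle for 6 h before compounds in DMSO were added. After 18 h at 37 C, luciferase activity was measured by One-Glo luminescence.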
Experiment [4] is described as follows: qHTS assay to identify small molecule agonists of the estrogen related receptor signaling pathway with the pleiotropic PPARgamma coactivator (PGC) (AID 1224823). The gist of the method:
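Compounds dissolved in DMSO are added by pin tool to PGC/ERR cells that have settled for 6 h, and incubation continues 18 h at 37 C. Reporter output is measured as One-Glo luminescence.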

Results filed as inconclusive are left out. A call without a number means that no potency is given here. A number with no mark means an inactive call. The source made the active and inactive calls. Calls follow the shape of the dose curve; as a rule, active = well fitted curve in the direction sought with a large enough effect in the repeat runs; inconclusive = weak or mixed curves; inactive = no such curve, though single readings can be large; an effect the other way counts as inactive or inconclusive.

This passage reports Potency results from PubChem BioAssay (Tox21).

Consider `CN1C2CCC1CC(OC(=O)c1cc(Cl)cc(Cl)c1)C2` (stereo unspecified), for which the Potency result in experiment [1] and in experiment [2] was “inactive” each time.

For `COC(=O)[C@@H](N)CCCN=C(N)N[N+](=O)[O-]`, the Potency result in experiment [1] and in experiment [2] was “inactive” in each case.

As for `Clc1ccc(C(c2ccc(Cl)cc2)n2cc[n+](CC(OCc3ccc(Cl)cc3Cl)c3ccc(Cl)cc3Cl)c2)cc1` (stereo unspecified), the Potency result in experiment [3] and in experiment [4] was “inactive” throughout.
